40 compounds from PubChem BioAssay can be followed below.

Structures are written as SMILES.

This test can be described thus: NFkB reporter suppression in cystic fibrosis bronchial cells – cell-based, uHTS hits, panel, cytotoxicity readout, dose response (AID 624344). The conditions noted are these: CF bronchial epithelial cells, PAF-induced NFkB reporter inhibition, with PAF, run 1; at 79 µM (top of the series) unless noted.
For orientation: inhibition means the change of the read-out against control, counted positive when it falls. Turning to `CN(C)c1ccc(Nc2ncnc3ccc(Br)cc23)cc1`, the inhibition is 104%.
The figure for `O=C(Nc1ccncc1)c1c(Cl)cccc1Cl` is 112%; for `O=C1CC(=O)OC(c2ccc([N+](=O)[O-])cc2)O1` it is 101%.
The figure for `O=C(Oc1cc2oc(=O)cc(-c3ccccc3)c2cc1Cl)C1CCCCC1` is 113%; for `C=CCN1c2ccccc2[C@]23C[C@@H](C(=O)OC)N(C(=O)c4ccc(Br)cc4)C2=NC(C(=O)OC)=C(C(=O)OC)[C@H]13` it is 115%.
The figure for `COc1cc(-c2cnc3c(NC=O)cc(-c4ccc(C)cc4)cn23)cc(OC)c1OC` is 70.3%.
`CCCCN(CCCC)c1ncnc2nc[nH]c12`: the inhibition is 102%.
The figure for `COc1ccc2c(c1OC)C(=O)N1c3ccccc3C(=O)N(c3ccccc3)C21` (stereo not given) is 112%; for `OCCN1CCN(c2ncnc3ccc(Br)cc23)CC1` it is 95.4%.
In the case of `CC[C@@H](C(=O)[C@@H](C)[C@@H](O)[C@H](C)[C@@H]1O[C@@H]([C@@H](CC)C(=O)O)CC[C@@H]1C)[C@H]1O[C@]2(C=C[C@@H](O)[C@]3(CC[C@@](C)([C@H]4CC[C@](O)(CC)[C@H](C)O4)O3)O2)[C@H](C)C[C@@H]1C` it was 117%.
In the case of `COc1cc(O)c(CC=C(C)C)c(O)c1C(=O)CCc1ccc(O)cc1`, the inhibition was 112%.
The figure for `CC(C)(C)S(=O)N1Cc2cc(C(=O)NCC(F)(F)F)nc(-c3cccc(-c4cccc(F)c4)c3)c2[C@@H]1CCO` (stereo not given in full) is 110%.
The figure for `COc1ccc(-c2cnc3c(NC=O)cc(-c4ccccc4OC)cn23)cc1OC` is 93.5%; for `C/C(=N/NC(=O)c1cccs1)c1ccc(NC(=O)COc2ccc(Cl)cc2)cc1` it is 87%.
In the case of `CC(C)=CCc1c(O)cc(O)c2c1OC(c1ccc(O)cc1)CC2=O` (stereo not given), the inhibition was determined as 93.2%.
With `O=S(=O)(Nc1nc2ccccc2nc1N1CCN(c2ccccc2F)CC1)c1ccc(Cl)cc1`, the inhibition was found to be 96.7%.
`Cn1c(N2CCN(C(c3ccccc3)c3ccccc3)CC2)nc2c1c(=O)[nH]c(=O)n2C`: the inhibition was determined as 108%.
In the case of `C[C@@H](NC(=O)c1coc(=O)c(Br)c1)c1ccccc1`, the inhibition was 77.6%.
The figure for `C=CCN(CC=C)c1ncnc2[nH]ncc12` is 99.9%; for `COC(=O)c1ccc2c(c1)C(C)(C)C(/C=C/c1ccccc1O)=[N+]2C` it is 81.4%; for `c1nc(N2CCOCC2)c2c3c(sc2n1)CCCC3` it is 98.5%.
The figure for `Cc1ccc(Cl)cc1-c1cc(C(=O)NCc2cc(C(F)(F)F)cc(C(F)(F)F)c2)[nH]n1` is 84.9%.
In the case of `CC1C(=O)N(Cc2cn(Cc3ccco3)nn2)CCS(=O)(=O)N1Cc1ccc(-c2ccccc2C(F)(F)F)cc1` (stereo not given) it was 97.9%; in that of `CCN1CCN(Cc2ccc(NC(=O)c3ccc(C)c(NC(=O)c4csc(-c5ccncc5)n4)c3)cc2C(F)(F)F)CC1`, 107%; in that of `Cc1ccc(C(=O)c2cncc(Br)c2)cc1`, 86.5%.
With `CCN1CCN(Cc2ccc(NC(=O)c3ccc(C)c(NC(=O)c4ccc5n[nH]nc5c4)c3)cc2C(F)(F)F)CC1`, the inhibition was 101%.
Regarding `COc1ccc([C@]2(C(C)C)ON(c3ccccc3C(F)(F)F)C2=O)cc1`, the inhibition worked out at 103%.
The figure for `C=CC[C@]12CC=CC(=O)[C@@]1(O)O[C@H](c1ccc(OC)c(OC)c1)[C@H]2C` is 110%; for `CN(Cc1ccco1)c1ncnc2ccc(-c3ccoc3)cc12` it is 114%.
The figure for `O=C(NCCc1ccccc1)c1coc(=O)c(Br)c1` is 84%; for `COc1ccc(S(=O)(=O)N2c3ccc(F)cc3CCC2C)cc1` (stereo not given) it is 98.8%.
The figure for `Cc1cccc(N2CCN(C(=O)c3[nH]c(C(F)(F)F)nc3-c3ccccc3)CC2)c1C` is 91.2%.
`CCOC(=O)c1c(C)cc2c(CO)n[nH]c(=O)c2c1C`: the inhibition was 104%.
In the case of `CCOC(=O)[C@@H]1[C@H]2COc3ccc(Br)cc3[C@H]2N2C(=O)N(c3ccc(C)cc3)C(=O)[C@]12C` it was 14.6%.
For `Cc1cc(C)c(C#N)c(SCC(=O)c2ccc(Cl)cc2Cl)n1`, the inhibition was 111%.
The figure for `Cc1cccc(NC(=O)Nc2ccc(C#N)cc2)n1` is 103%; for `O=[N+]([O-])c1cccc(NC(=S)Nc2nc(-c3ccccc3Cl)cs2)c1` it is 108%; for `CN(C)c1ccc(-c2nn3c(-c4ccccc4Cl)nnc3s2)cc1` it is 102%.
On to `CCOC(=O)C1(C(=O)OCC)COC(=O)C1CN1Cc2cc3ccccc3nc2C1` (stereo not given), for which the inhibition is 65.1%.
The figure for `COc1ccc(COC(=O)C2=C(C)NC(=O)NC2c2ccc(F)cc2)cc1` (stereo not given) is 90.1%.
